This is an account of results in the supplement of paper PMC12819154, “High-throughput peptide-centric local stability assay extends protein–ligand identification to membrane proteins, tissues and bacteria” (Nature Structural & Molecular Biology, 2025).
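Note: lysate desalted by size exclusion to strip endogenous ATP, peptide intensities built from DIA-NN precursor signals, and peptides missing any value discarded before comparison.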

Chain of UniProt P33371 (P33371 whole entry): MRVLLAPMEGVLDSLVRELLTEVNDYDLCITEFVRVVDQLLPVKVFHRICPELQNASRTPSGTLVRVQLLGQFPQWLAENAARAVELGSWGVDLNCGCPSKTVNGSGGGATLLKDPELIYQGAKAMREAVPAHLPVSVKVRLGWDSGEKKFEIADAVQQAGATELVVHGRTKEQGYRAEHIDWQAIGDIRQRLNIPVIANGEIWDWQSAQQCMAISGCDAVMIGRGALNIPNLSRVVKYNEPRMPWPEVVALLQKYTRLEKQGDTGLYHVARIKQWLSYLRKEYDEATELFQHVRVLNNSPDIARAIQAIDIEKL
Chain of UniProt P52612 (P52612 whole entry): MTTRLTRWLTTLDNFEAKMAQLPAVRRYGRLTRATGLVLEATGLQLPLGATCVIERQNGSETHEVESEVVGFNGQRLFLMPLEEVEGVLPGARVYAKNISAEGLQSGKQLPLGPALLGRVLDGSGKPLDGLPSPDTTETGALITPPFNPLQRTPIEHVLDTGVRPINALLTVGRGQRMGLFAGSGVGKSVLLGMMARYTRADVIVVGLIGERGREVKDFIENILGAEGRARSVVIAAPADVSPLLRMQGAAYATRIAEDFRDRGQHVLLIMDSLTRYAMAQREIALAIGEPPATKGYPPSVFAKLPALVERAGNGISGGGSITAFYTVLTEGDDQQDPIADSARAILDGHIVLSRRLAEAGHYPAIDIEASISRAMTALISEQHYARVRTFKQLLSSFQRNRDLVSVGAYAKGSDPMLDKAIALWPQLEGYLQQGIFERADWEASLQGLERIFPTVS
Chain of UniProt P39383 (P39383 whole entry): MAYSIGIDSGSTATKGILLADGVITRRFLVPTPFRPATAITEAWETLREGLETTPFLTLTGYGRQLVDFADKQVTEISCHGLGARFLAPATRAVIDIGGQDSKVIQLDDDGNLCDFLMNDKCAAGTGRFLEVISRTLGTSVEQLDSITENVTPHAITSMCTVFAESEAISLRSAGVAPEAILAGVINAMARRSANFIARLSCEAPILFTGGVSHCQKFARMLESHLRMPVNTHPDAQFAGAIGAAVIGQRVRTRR
Chain of UniProt P06612 (P06612 whole entry): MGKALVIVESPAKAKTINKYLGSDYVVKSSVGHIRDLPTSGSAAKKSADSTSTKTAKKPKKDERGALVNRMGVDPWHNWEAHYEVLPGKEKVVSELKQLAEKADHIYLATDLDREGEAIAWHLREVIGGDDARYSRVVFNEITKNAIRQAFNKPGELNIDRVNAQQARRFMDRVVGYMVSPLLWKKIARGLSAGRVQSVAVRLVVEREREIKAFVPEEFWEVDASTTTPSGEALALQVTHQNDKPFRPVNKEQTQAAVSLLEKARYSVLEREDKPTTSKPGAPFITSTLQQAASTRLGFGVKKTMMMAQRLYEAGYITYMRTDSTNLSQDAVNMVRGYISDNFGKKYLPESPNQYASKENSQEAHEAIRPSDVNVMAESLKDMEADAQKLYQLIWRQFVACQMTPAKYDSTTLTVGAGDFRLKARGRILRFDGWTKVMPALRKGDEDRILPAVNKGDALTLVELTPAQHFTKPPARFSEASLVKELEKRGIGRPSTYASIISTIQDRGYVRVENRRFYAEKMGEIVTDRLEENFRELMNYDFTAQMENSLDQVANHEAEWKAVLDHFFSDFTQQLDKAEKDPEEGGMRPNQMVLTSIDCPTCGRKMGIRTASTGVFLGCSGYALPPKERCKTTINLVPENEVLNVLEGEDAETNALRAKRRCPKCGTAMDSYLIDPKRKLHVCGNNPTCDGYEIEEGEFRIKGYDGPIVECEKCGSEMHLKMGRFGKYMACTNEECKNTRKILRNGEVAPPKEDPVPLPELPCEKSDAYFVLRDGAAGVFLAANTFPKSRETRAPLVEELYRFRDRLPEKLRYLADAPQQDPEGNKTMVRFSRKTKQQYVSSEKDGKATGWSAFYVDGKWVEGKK
Chain of UniProt P27859 (P27859 whole entry): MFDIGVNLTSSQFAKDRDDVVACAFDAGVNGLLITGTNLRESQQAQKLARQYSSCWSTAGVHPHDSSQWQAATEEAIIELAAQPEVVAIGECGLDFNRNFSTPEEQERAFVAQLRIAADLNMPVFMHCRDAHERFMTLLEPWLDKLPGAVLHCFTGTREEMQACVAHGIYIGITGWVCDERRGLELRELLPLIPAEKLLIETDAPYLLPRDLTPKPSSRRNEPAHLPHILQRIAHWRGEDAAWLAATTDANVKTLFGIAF
Chain of UniProt P0ACW4 (P0ACW4 whole entry): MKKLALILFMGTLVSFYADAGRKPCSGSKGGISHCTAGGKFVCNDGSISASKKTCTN
Chain of UniProt P32173 (P32173 whole entry): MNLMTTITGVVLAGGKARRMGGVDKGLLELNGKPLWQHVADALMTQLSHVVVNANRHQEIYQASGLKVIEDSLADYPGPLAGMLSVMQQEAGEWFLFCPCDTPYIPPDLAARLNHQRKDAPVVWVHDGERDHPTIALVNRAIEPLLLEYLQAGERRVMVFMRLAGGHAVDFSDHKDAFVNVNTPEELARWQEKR
Chain of UniProt P36672 (P36672 whole entry): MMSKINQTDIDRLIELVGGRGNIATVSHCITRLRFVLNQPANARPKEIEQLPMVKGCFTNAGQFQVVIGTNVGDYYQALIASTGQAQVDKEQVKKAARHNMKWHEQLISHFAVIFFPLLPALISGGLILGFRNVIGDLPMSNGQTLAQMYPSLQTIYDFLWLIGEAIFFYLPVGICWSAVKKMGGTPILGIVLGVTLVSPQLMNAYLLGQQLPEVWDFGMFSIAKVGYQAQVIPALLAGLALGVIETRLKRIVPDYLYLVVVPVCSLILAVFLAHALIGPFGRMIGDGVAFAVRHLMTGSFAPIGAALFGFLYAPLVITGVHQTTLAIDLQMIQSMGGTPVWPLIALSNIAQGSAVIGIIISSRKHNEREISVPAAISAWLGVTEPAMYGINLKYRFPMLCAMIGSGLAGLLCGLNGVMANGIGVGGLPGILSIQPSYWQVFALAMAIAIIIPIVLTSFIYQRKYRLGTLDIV
Chain of UniProt P24193 (P24193 whole entry): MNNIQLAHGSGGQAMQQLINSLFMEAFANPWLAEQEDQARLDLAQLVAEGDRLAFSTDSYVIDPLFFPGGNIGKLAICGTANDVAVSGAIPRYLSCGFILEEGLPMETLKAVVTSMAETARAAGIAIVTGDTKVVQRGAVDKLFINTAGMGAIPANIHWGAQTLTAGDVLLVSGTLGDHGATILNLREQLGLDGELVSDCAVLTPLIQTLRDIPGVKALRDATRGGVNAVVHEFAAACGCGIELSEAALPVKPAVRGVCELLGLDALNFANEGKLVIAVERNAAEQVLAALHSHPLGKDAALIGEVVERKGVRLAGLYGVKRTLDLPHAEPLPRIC
Chain of UniProt P25740 (P25740 whole entry): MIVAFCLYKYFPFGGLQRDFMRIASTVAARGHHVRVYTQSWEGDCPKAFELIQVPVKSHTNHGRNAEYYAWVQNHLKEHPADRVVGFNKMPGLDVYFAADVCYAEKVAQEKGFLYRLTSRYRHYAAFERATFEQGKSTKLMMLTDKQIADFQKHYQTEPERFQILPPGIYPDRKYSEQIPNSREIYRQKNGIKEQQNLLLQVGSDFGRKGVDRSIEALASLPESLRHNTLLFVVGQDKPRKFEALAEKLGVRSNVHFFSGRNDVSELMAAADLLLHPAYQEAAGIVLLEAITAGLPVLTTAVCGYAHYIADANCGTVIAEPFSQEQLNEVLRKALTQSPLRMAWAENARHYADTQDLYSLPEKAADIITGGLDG
Chain of UniProt P06966 (P06966 whole entry): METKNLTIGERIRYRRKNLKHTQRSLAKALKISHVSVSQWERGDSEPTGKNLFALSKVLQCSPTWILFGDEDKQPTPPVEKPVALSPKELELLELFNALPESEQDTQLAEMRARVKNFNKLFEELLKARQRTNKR
Chain of UniProt P77739 (P77739 whole entry): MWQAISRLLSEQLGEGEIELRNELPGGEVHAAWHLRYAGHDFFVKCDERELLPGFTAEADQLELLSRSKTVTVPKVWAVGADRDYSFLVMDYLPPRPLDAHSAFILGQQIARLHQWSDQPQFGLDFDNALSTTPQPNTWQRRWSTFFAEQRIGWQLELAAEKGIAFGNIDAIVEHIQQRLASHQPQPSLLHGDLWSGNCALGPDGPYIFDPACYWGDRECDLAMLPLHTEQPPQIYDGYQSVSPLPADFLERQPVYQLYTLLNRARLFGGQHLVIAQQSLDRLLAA
Chain of UniProt P37194 (P37194 whole entry): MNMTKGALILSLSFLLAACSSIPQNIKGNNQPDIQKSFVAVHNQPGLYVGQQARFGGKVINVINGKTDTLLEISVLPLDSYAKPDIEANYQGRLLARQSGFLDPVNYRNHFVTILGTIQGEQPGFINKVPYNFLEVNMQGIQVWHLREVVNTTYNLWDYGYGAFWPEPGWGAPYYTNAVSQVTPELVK
Chain of UniProt P20083 (P20083 whole entry): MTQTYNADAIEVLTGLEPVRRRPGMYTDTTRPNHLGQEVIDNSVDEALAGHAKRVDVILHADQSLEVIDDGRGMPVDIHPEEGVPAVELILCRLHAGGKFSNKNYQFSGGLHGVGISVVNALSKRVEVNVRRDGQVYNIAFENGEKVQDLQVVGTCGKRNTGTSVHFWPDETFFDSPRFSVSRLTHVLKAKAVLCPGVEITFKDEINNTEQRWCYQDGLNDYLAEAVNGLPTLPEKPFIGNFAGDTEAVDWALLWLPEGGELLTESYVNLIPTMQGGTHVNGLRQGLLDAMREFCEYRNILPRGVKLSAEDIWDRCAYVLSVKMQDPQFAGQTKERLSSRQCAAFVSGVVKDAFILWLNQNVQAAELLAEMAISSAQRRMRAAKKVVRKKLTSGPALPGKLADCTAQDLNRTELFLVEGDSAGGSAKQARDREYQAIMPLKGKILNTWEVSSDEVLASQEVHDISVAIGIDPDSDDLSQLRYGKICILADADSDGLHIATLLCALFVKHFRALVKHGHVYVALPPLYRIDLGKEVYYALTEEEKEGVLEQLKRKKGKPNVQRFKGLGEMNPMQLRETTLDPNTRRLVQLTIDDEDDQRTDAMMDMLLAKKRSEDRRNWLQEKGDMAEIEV

Compound in the test: Nc1ncnc2c1ncn2[C@@H]1O[C@H](COP(=O)(O)OP(=O)(O)OP(=O)(O)O)[C@@H](O)[C@H]1O [adenosine 5'-triphosphate]
As to the kind of experiment: log2 fold change of tryptic peptide abundance, ligand vs vehicle (limited proteolysis) (log2 ratio); higher = more trypsin-susceptible (destabilized). Particulars: ligand concentration: 5 mM; sample: E. coli desalted lysate; replicate design: treated before aliquoting. The procedure: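 HT-PELSA: desalted E. coli K-12 BW25113 lysate (with 12 mM MgCl2) incubated with 5 mM ATP (pH 7) or water for 30 min at 25 C, then a 4 min trypsin pulse at 22 C. Peptides were quantified by DIA-MS (4 replicates). Value is the peptide log2 fold change (treated/control); negative = stabilized. Scale: negative = ligand-stabilized region.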
For “UniProt P06612 (peptide sequence: ADHIYLATDLDREGEAIAWHLR, peptide start residue: 103)”, the log2 fold change is -1.02.
The figure for “UniProt P24240 (peptide sequence: YGFVFVDRDDAGNGTLTR, peptide start residue: 436)” is -0.866; for “UniProt P0ACW4 (peptide sequence: GGISHCTAGGK, peptide start residue: 30)” it is -0.911.
The figure for “UniProt P0A7D4 (peptide sequence: EMKELEDR, peptide start residue: 83)” is -1.78; for “UniProt P00350 (peptide sequence: RIDKEGVFHTEWLD, peptide start residue: 455)” it is -0.396; for “UniProt P08401 (peptide sequence: NVQEGGVLASLR, peptide start residue: 457)” it is 0.651.
The figure for “UniProt P19323 (peptide sequence: ELENVIER, peptide start residue: 600)” is -0.833; for “UniProt Q46802 (peptide sequence: GAFTGASANGK, peptide start residue: 347)” it is -0.841.
In the case of “UniProt P0A9L8 (peptide sequence: FAAQAVMGSAK, peptide start residue: 203)”, the log2 fold change is -0.702.
For “UniProt P36672 (peptide sequence: LRFVLNQPANARPK, peptide start residue: 33)” the value was 0.581; for “UniProt P27859 (peptide sequence: ELLPLIPAEK, peptide start residue: 188)”, -0.738.
As for “UniProt P76206 (peptide sequence: FEFGPGVR, peptide start residue: 152)”, the log2 fold change is 1.15.
For “UniProt P24232 (peptide sequence: MFTHNPELKEIFNMSNQR, peptide start residue: 32)” the value was -1.5; for “UniProt P23836 (peptide sequence: VLVVEDNALLR, peptide start residue: 3)”, 0.563.
The figure for “UniProt P52612 (peptide sequence: DRGQHVLLIMDSLTR, peptide start residue: 262)” is -1.35; for “UniProt P25740 (peptide sequence: HYAAFER, peptide start residue: 123)” it is -0.355; for “UniProt P03817 (peptide sequence: FGAIGIGSR, peptide start residue: 85)” it is 0.339.
For “UniProt P14081 (peptide sequence: EHLLQLPER, peptide start residue: 159)” the value was -1.29.
In the case of “UniProt P75821 (peptide sequence: DIKEDFRPHR, peptide start residue: 126)”, the log2 fold change was -1.6.
In the case of “UniProt P23837 (peptide sequence: EITEQYEGK, peptide start residue: 451)”, the log2 fold change is -1.72.
For “UniProt P36566 (peptide sequence: TLSPDYPR, peptide start residue: 179)” the value was -1.28.
For “UniProt P10443 (peptide sequence: GLPVVATNDVR, peptide start residue: 193)” the value was 0.539.
In the case of “UniProt P33371 (peptide sequence: ICPELQNASR, peptide start residue: 49)”, the log2 fold change came to 0.883.
For “UniProt P06966 (peptide sequence: ISHVSVSQWER, peptide start residue: 32)” the value was -1; for “UniProt P77739 (peptide sequence: IGWQLELAAEK, peptide start residue: 152)”, -0.651; for “UniProt P24193 (peptide sequence: AVVTSMAETAR, peptide start residue: 111)”, -1.88.
With “UniProt P22106 (peptide sequence: QALEDSVK, peptide start residue: 214)”, the log2 fold change was -0.816.
For “UniProt P00960 (peptide sequence: AVAEAYYASREALGFPMCNKDK, peptide start residue: 282)” the value was 0.93; for “UniProt P0A698 (peptide sequence: SSLAFDTLYAEGQRR, peptide start residue: 38)”, 2.9; for “UniProt P37194 (peptide sequence: GNNQPDIQK, peptide start residue: 28)”, 0.489.
Turning to “UniProt P32173 (peptide sequence: DAPVVWVHDGERDHPTIALVNR, peptide start residue: 119)”, the log2 fold change was -0.372.
For “UniProt P13009 (peptide sequence: DQVEDYAR, peptide start residue: 1198)” the value was -1.27.
“UniProt P77735 (peptide sequence: LGMDYVDILQIHR, peptide start residue: 116)”: the log2 fold change is -0.843.
For “UniProt P27296 (peptide sequence: SIPHIIVTSATLR, peptide start residue: 451)” the value was -2.01.
For “UniProt P04968 (peptide sequence: EALLAVTIPEEK, peptide start residue: 338)” the value was 0.397.
The figure for “UniProt P20083 (peptide sequence: VQDLQVVGTCGKR, peptide start residue: 147)” is -1.89.
Regarding “UniProt P25437 (peptide sequence: SQLPGMVEDAMK, peptide start residue: 321)”, the log2 fold change is -0.846.
With “UniProt P37648 (peptide sequence: DKGLPEEEFNALVAQK, peptide start residue: 363)”, the log2 fold change turned out to be 0.498.
Consider “UniProt P76257 (peptide sequence: GQPLVVEAGTGTGK, peptide start residue: 38)”, for which the log2 fold change was -0.82.
With “UniProt P39383 (peptide sequence: MLESHLR, peptide start residue: 221)”, the log2 fold change was -0.592.
